Hit rate of the full screen: of about 98,000 compounds, about 880 (0.9%) were called active. No stated cut-off is given here; in the data, active means inhibition above about 30%; inactive means the rest. What follows is part of a selection rich in actives, with near analogues and random picks from the rest.

This assay in a line: phenotypic screen on post-Golgi transport, primary screen (AID 739).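 Further: yeast cells grown in 1536-well plates; yeast grown about 18 h at 30C before absorbance read.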 To be noted: post-Golgi transport phenotypic cell assay; at 10 µM; hits give high values.
As for `CC(C)C(NS(=O)(=O)c1cccs1)C(=O)Nc1nc(C(C)(C)C)cs1` (stereo unspecified), the inhibition is 7.03% (inactive).
Turning to `O=c1c2ccccc2oc2nc(C3CCCCC3)n(Cc3ccco3)c(=O)c12`, the inhibition is 68.9% (active).
As for `CCOc1ccc(NC(=O)CCS(=O)(=O)c2cccc3nsnc23)cc1`, the inhibition was -1.86% (inactive).
Take `Cc1ccc(CNC(=O)c2ccccc2CCc2ccccc2)cc1`: the inhibition is -2.21% (inactive).
With `Cc1ccn2cc(-c3nonc3C)cc2c1`, the inhibition is 37.3% (active).
With `CCOc1cccc(NC(=O)C2CCCN(S(=O)(=O)c3ccc(OC)cc3)C2)c1` (stereo unspecified), the inhibition was -5.63% (inactive).
The value for `COc1cccc(CNc2nc3nc4c(c(=O)n3[nH]2)CCC4)c1` was -5.47% (inactive); that for `Fc1ccc(N2N=C(c3cccs3)CC2c2ccco2)c(F)c1` (stereo unspecified) was 8.56% (inactive); that for `CCCC(=O)N(CCc1ccccc1)Cc1nc2ccccc2c(=O)[nH]1` was -6.28% (inactive).
Regarding `Cc1cc2cc3c(cc2nc1SCC(=O)Nc1c(C)cccc1C)CCC3`, the inhibition was -0.36% (inactive).
Turning to `COc1ccccc1CSc1nc2ccccc2[nH]1`, the inhibition is 1.93% (inactive).
On to `CC(C)Cc1nc(N2CCOCC2)c(C#N)c2c1CCC2`, for which the inhibition is 35% (active).
To `CCOc1ccc(C(=O)NCCCN2CCCC2=O)cc1` belongs 11.5% (inactive).
Consider `Cc1cc(C(=O)Nc2ccccc2N2CCOCC2)c2ccccc2n1`, for which the inhibition was -2.05% (inactive).
On to `CCCCOc1ccc(C(=O)NCc2ccncc2)cc1`, for which the inhibition was 2.23% (inactive).
To `COc1ccc(N2CCN(Cc3cc(=O)oc4ccc5ccccc5c34)CC2)cc1` belongs 14.4% (inactive); to `NC(=O)N1CCCC1C(=O)Nc1ccc(Cl)c(Cl)c1` (stereo unspecified), -3.91% (inactive); to `CCCc1ccc(OCC(=O)NNC(=S)NC(=O)c2ccco2)cc1`, 27.3% (inactive).
To `COc1cccc(NC(=O)C2CCCN2C(=O)OCc2ccccc2)c1` (stereo unspecified) belongs 32% (active); to `CCCc1noc2c1/C(=N\O)CCC2`, 13.6% (inactive); to `O=C(c1cccnc1NCc1ccccc1)N1CCOCC1`, -0.34% (inactive).
Consider `CCOc1ccccc1Nc1nnc(SCc2ccc(C(=O)OC)o2)s1`, for which the inhibition was -9.05% (inactive).
For `COc1cccc(OCC(O)CN2CCN(CCO)CC2)c1` (stereo unspecified), the inhibition was 3.01% (inactive).
Turning to `O=C(C1CCN(S(=O)(=O)c2cccs2)CC1)N1CCCCCC1`, the inhibition was 34.1% (active).
The value for `Cn1ccs/c1=N\S(=O)(=O)c1ccc(C(C)(C)C)cc1` was -6.14% (inactive); that for `CCOC(=O)c1cc2c(ccn2C)n1CC(=O)N1CCC(C)CC1` was 1.25% (inactive); that for `COc1ccc(NC(=O)Nc2ccc3nsnc3c2)cc1` was -0.7% (inactive).
To `O=[N+]([O-])c1ccc(Oc2ccc(F)cc2Br)c2ccncc12` belongs 54.4% (active); to `O=S(=O)(c1ccc(F)cc1)n1ccc(-c2cnc(-c3ccccc3)s2)n1`, -10% (inactive).
As to `CCc1ccc(NC(=O)CSc2nc3ccccc3c(=O)n2CCN2CCOCC2)cc1`, the inhibition is 0% (inactive).
For the compound `Cc1ccc(S(=O)(=O)NCC(=O)N(CC(=O)NC(C)(C)C)Cc2cccs2)cc1`, the inhibition was -2.77% (inactive).
The value for `Cc1ccc(/C=N/NC(=O)C(NC(=O)c2ccccc2)c2n[nH]c(=O)c3ccccc23)cc1` (stereo unspecified) was 0.64% (inactive).
To `Cc1cc(NC(=O)/C=C/C(=O)N(c2ccccc2C)C(C(=O)NC2CCCC2)c2ccc(F)cc2)no1` (stereo unspecified) belongs 0.32% (inactive); to `Fc1ccc(-n2c(Cc3ccccc3)nnc2SCc2nc(-c3ccc(Cl)cc3)no2)cc1`, -6.61% (inactive); to `CC(CCc1ccccc1)NC(=O)c1ccc(Br)o1` (stereo unspecified), 2.83% (inactive).
As for `COCCn1c(SCc2nc3cc(OC)c(OC)cc3c(=O)[nH]2)nnc1-c1ccncc1`, the inhibition was 6.95% (inactive).

For orientation: inhibition means the drop in the measured response relative to a control, in per cent.

These data come from PubChem BioAssay AID739 (SRMLSC, 2007).
